{"source": "ChEMBL document CHEMBL3988442", "about": "“University of Dundee, Small-Polar-MMV Screening Library” (2021)", "note": "Out of some 48,000 compounds screened, about 13,000 (27%) showed an effect of 50% or more. Some of the results follow."}
{"system": "Wolbachia pipientis", "experiment": "Anti-Wolbachia Cell-Based Screen", "format": "functional", "parameters": "scale not given: in the data most compounds retested in dose-response had high values", "details": "5 µM", "units": {"Percent Effect": "%"}}
{"compound": "Cc1ccc(C(=O)N2CCC3(CC2)NC(=O)CC3c2ccccc2)cn1.O=C(O)C(F)(F)F", "note": "(stereo not drawn)", "Percent Effect": 15.96}
{"compound": "CN(CC(=O)N1CCCCC1c1nccs1)C1CC1", "note": "(stereo not drawn)", "Percent Effect": 114.2}
{"compound": "COc1ccccc1CN(C)Cc1ccnc(C2CCCO2)n1", "note": "(stereo not drawn)", "Percent Effect": 134}
{"compound": "COc1cccc(C(=O)N2CCc3ncnc(C)c3CC2)c1", "Percent Effect": -6.547}
{"compound": "c1ccc(-c2cccc(-c3ccn(CCN4CCCCC4)n3)c2)nc1", "Percent Effect": 2.819}
{"compound": "c1cnn(CCNCc2nnc(C3CC3)o2)c1", "Percent Effect": -6.862}
{"compound": "COCCn1cnc2ccc(NC(=O)c3ccccn3)cc2c1=O", "Percent Effect": 106.6}
{"compound": "Cc1cc(S(=O)(=O)Nc2cccc(-n3cccc3)c2)sc1C(=O)O", "Percent Effect": -5.79}
{"compound": "CCc1cnc(N2C[C@H](OCc3csc(C)n3)[C@H]3COC[C@H]32)nc1.O=C(O)C(F)(F)F.O=C(O)C(F)(F)F", "Percent Effect": 4.189}
{"compound": "CO[C@H]1CC[C@H]2[C@H]1OCCN2C(=O)CC1=CCCCC1", "Percent Effect": 98.05}
{"compound": "CCCC(=O)N1CCC(Nc2ncc(Br)cn2)CC1", "Percent Effect": -8.622}
{"compound": "CS(=O)(=O)N1C[C@@H]2OCC(=O)N(CC3CCC3)[C@@H]2C1", "Percent Effect": -1.197}
{"compound": "COc1ccccc1S(=O)(=O)N1CCC2(CC1)[C@H](O)C[C@@H]2O", "Percent Effect": -0.7897}
{"compound": "COC(=O)N1CCCN(C(=O)NCc2ccc(Cl)s2)CC1", "Percent Effect": 11.92}
{"compound": "Cc1nnsc1CNC(=O)Nc1cccc(N2CCN(C)C2=O)c1", "Percent Effect": -31.37}
{"compound": "CN(C)CCn1c2c(ccc1=O)CC(NC(=O)c1ccsc1)CC2.O=C(O)C(F)(F)F", "note": "(stereo not drawn)", "Percent Effect": 112.1}
{"compound": "O=C(NC1CCCN(c2ccc(OC(F)F)cc2)C1)c1cnccn1", "note": "(stereo not drawn)", "Percent Effect": -2.478}
{"compound": "Cc1cccc(N2CCOCC3(C2)CN(c2ccoc2)C(=O)CO3)n1.O=C(O)C(F)(F)F", "note": "(stereo not drawn)", "Percent Effect": 101.1}
{"compound": "Cc1nc(O)cc(CCNc2nc(N(C)C)nc(C)c2C)n1", "Percent Effect": 19.28}
{"compound": "CC(C)c1cc(C(=O)N2CCc3ccccc3C2C(=O)O)n(C)n1", "note": "(stereo not drawn)", "Percent Effect": 5.563}
{"compound": "Cc1noc(C)c1CN(C)CCC(=O)N1CCc2sccc2C1", "Percent Effect": -7.36}
{"compound": "O=C(c1cccc2cc[nH]c12)N1CCC2(CCOC2)C1", "note": "(stereo not drawn)", "Percent Effect": -1.625}
{"compound": "COCCN1CCC(CNc2cnc3ccccc3n2)CC1", "Percent Effect": -17.24}
{"compound": "Cn1ccnc1C1CCCN(C(=O)c2cc(F)cc(F)c2)C1", "note": "(stereo not drawn)", "Percent Effect": 106.9}
{"compound": "Cc1cc(C(=O)N2C[C@@H]3[C@@H](CN(C)CCc4ccccn4)[C@@H]3C2)c(C)o1", "Percent Effect": -1.529}
{"compound": "CN(C)[C@H]1CCCCN(Cc2ccccc2Cn2cccn2)C1", "Percent Effect": 11.28}
{"compound": "Cc1ccc(S(=O)(=O)N2CSCC2C(=O)N(C)C2CC2)cc1Cl", "note": "(stereo not drawn)", "Percent Effect": 4.535}
{"compound": "Cc1ccc(NC2CCN(C(=O)CCc3ccncc3)CC2)nn1", "Percent Effect": 118.5}
{"compound": "COC(=O)c1cccc2nc([C@H]3CCN(CC(C)C)C3)oc12", "Percent Effect": -3.142}
{"compound": "C=C(C)CN(CC)S(=O)(=O)c1c(F)cc(NC(C)=O)cc1F", "Percent Effect": 26.08}
{"compound": "Cc1ncsc1C(=O)NCCSCCCO", "Percent Effect": -0.9457}
{"compound": "Cc1cccc(CN2Cc3[nH]nc(COCCO)c3C2)n1.O=C(O)C(F)(F)F", "Percent Effect": -6.746}
{"compound": "CCN1CCN(CCNC(=O)c2sc(C(C)C)nc2C)CC1", "Percent Effect": 114.4}
{"compound": "Cc1ccc2c(n1)N(Cc1cccnc1)CCN(C(=O)C1CC=CC1)C2", "Percent Effect": 112.8}
{"compound": "Cc1cc(C(=O)N2CCOC(c3nc(C)n[nH]3)C2)[nH]n1", "note": "(stereo not drawn)", "Percent Effect": -1.43}
{"compound": "CC1(C)CN=C(N2CCN(CC3CCOC3)CC2)S1", "note": "(stereo not drawn)", "Percent Effect": 102.4}
{"compound": "CCOc1ccc(-c2nc(CN(C)Cc3c(C)noc3C)cs2)cc1", "Percent Effect": -23.12}
{"compound": "Cc1cc(N(C)CC2COc3ccccc3O2)nc(N)n1", "note": "(stereo not drawn)", "Percent Effect": -8.93}
{"compound": "CN(C)C(=O)C1CCCN1CCCNC(=O)c1ccccc1F", "note": "(stereo not drawn)", "Percent Effect": 12.21}
{"compound": "CCc1nnc2n1CCN(Cc1csc(-c3ccc(C)o3)n1)C2", "Percent Effect": -1.199}
{"compound": "CCn1nc(C)c2ncnc(NCC(=O)N3CCOCC3)c21", "Percent Effect": 4.727}
{"compound": "CN1CCN(CC2CC2)C(=O)C12CCN(C(=O)c1cnccn1)CC2", "Percent Effect": -10.28}
{"compound": "CCOCC(=O)N1Cc2[nH]nc(COCC3CC3)c2C1.O=C(O)C(F)(F)F", "Percent Effect": -0.4061}
{"compound": "CCc1cc(O)n2nc(C3CCCN3C(=O)c3ccccn3)cc2n1", "note": "(stereo not drawn)", "Percent Effect": 131.2}
{"compound": "CCOCC1CN(c2ccc(C)nn2)Cc2cnn(CC)c21.O=C(O)C(F)(F)F.O=C(O)C(F)(F)F", "note": "(stereo not drawn)", "Percent Effect": 109.7}
{"compound": "Cc1nnc2n1CCN(C(=O)c1cn(-c3ccc(F)cc3)nn1)C2", "Percent Effect": 133.8}
{"compound": "CCc1ccc(CNc2ccccc2CN2CCC(O)CC2)o1", "Percent Effect": -8.641}
{"compound": "COCCN1CCC2(CC1)CC1(CCN(S(C)(=O)=O)CC1)N(C)C2=O.O=C(O)C(F)(F)F", "Percent Effect": -9.423}
{"compound": "O=C1COc2c(cccc2C(=O)N2CCCCC2Cn2cccn2)N1", "note": "(stereo not drawn)", "Percent Effect": -1.784}
{"compound": "COc1ccc(-n2ccc(C(=O)NCCN3CCCCC3C)n2)cc1", "note": "(stereo not drawn)", "Percent Effect": -3.568}
{"compound": "COCC1CN(Cc2c(C)noc2C)Cc2cn(C)nc21", "note": "(stereo not drawn)", "Percent Effect": 8.994}
{"compound": "O=C(CN1CCc2ccccc21)NCc1ccc(Cl)cc1", "Percent Effect": -3.042}
{"compound": "CO[C@H]1CO[C@@]2(CCCN(C(=O)C3CC=CC3)C2)C1", "Percent Effect": 107.2}
{"compound": "CC(C)c1nc(O)c2nnn(C[C@@H]3CCCN(Cc4cccs4)C3)c2n1", "Percent Effect": 127}
{"compound": "NC(=O)COc1ccc(C(=O)N2CCCC(n3ccnc3)C2)cc1", "note": "(stereo not drawn)", "Percent Effect": 96.26}
{"compound": "COCC(=O)N1CCCC1c1nccnc1Nc1nc(C)cs1", "note": "(stereo not drawn)", "Percent Effect": 111.3}
{"compound": "Fc1ccc(Oc2ccc(CNCC3CNc4ccnn4C3)cn2)cc1", "note": "(stereo not drawn)", "Percent Effect": 99.62}
{"compound": "CC(C)Cc1nc(CN(C)CCOc2ccccc2F)no1", "Percent Effect": 2.804}
{"compound": "Cc1ccc(C)c2c(=O)cc(CN3CC[C@@H](N)[C@H](O)C3)[nH]c12", "Percent Effect": -6.693}
{"compound": "O=C(O)C(F)(F)F.O=S(=O)(C1CC1)N1CCC2(CC1)CC(Oc1cccnc1)CO2", "note": "(stereo not drawn)", "Percent Effect": 3.761}
{"compound": "c1ccc(OCCN2CCC(n3cncn3)CC2)cc1", "Percent Effect": 93.12}
{"compound": "CC(C)CCC(=O)NC(C#N)CC(C)C", "note": "(stereo not drawn)", "Percent Effect": 5.343}
{"compound": "Cn1c(=O)c2c(n3ncnc13)NC(=O)CC2c1ccc(F)cc1", "note": "(stereo not drawn)", "Percent Effect": 107.2}
{"compound": "O=C(NCCCc1ccncc1)C1CCCN(Cc2ccco2)C1", "note": "(stereo not drawn)", "Percent Effect": 21.32}
{"compound": "Cc1ccc(CNCc2cccc3cccnc23)c(OC2CCOC2)c1", "note": "(stereo not drawn)", "Percent Effect": -38.45}
{"compound": "CCCC(O)CN1CCC(=O)N(CCOC)Cc2ccccc21", "note": "(stereo not drawn)", "Percent Effect": 121.9}
{"compound": "Cc1[nH]c(=O)sc1S(=O)(=O)N1CCCC1C(=O)NCc1ccsc1", "note": "(stereo not drawn)", "Percent Effect": 1.823}
{"compound": "O=C1NC[C@@]2(C(=O)O)CN(Cc3cccc(C(F)(F)F)c3)C[C@@H]12", "Percent Effect": -16.76}
{"compound": "CC(C)C(=O)N1CCC2(CCN2CC2CC2)C1.O=C(O)C(F)(F)F", "note": "(stereo not drawn)", "Percent Effect": -2.181}
{"compound": "CCN(Cc1cc(=O)n2cc(Br)ccc2n1)C1CC1", "Percent Effect": 1.133}
{"compound": "O=C(c1csc(-c2ncccn2)n1)N1CCCC1Cn1cccn1", "note": "(stereo not drawn)", "Percent Effect": 100.9}
{"compound": "CC(C)CN1CCC2(C=C(C(=O)N3CCCC3)c3ccccc32)CC1.O=C(O)C(F)(F)F", "Percent Effect": 13.87}
{"compound": "Cn1c(CN2CCCC2)nnc1C1CCCN(C(=O)C2CCOCC2)C1", "note": "(stereo not drawn)", "Percent Effect": -15.35}
{"compound": "O=C(C1CCCCC1)N1CCC(n2nc(-c3ccco3)ccc2=O)CC1", "Percent Effect": 79.69}
{"compound": "CC(SCCC(=O)NC(N)=O)c1ccccc1F", "note": "(stereo not drawn)", "Percent Effect": -10.14}
{"compound": "Cc1ccc(CN2C[C@H]3CN(CC4CCN(C)CC4)C(=O)[C@H]3C2)s1", "Percent Effect": -10.19}
{"compound": "O=C(CCc1ccsc1)N1CCC(Nc2cccnn2)CC1", "Percent Effect": 87.13}
{"compound": "Cc1cc(CN(C)C(=O)c2ccc(Cl)c(S(C)(=O)=O)c2)no1", "Percent Effect": -0.7928}
{"compound": "CN(Cc1cnn(C)c1)C(=O)NC1CCC(O)CC1", "note": "(stereo not drawn)", "Percent Effect": 16.63}
{"compound": "Cn1ccnc1C(=O)N1C[C@@H]2CCN(c3cnccn3)C[C@@H]2C1.O=C(O)C(F)(F)F", "Percent Effect": -15.62}
{"compound": "Cc1nc(C)n(CC2CN(CC(=O)Nc3cccnc3)CCO2)n1", "note": "(stereo not drawn)", "Percent Effect": 9.573}
{"compound": "Fc1ccc(CC2CCN(Cc3nccs3)CC2)cc1", "Percent Effect": 16.43}
{"compound": "COCCN1C(=O)CC[C@@H]2[C@@H]1CCN2S(=O)(=O)C1CC1", "Percent Effect": 90.99}
{"compound": "Cc1nonc1CC(=O)N1CCC2(CCCN(C3CCOCC3)C2=O)C1", "note": "(stereo not drawn)", "Percent Effect": 111.8}
{"compound": "Cc1ccccc1SC1CCN(C(=O)[C@@H]2C[C@@H](N)CN2)CC1", "Percent Effect": -21.68}
{"compound": "Cc1ccc(C(=O)NCCS(=O)(=O)Cc2ccccc2)c(C)c1", "Percent Effect": 5.407}
{"compound": "CCOCC1CN(Cc2ccc(OC)cc2)Cc2nn(C)cc21.O=C(O)C(F)(F)F", "note": "(stereo not drawn)", "Percent Effect": 11.5}
{"compound": "CC(=O)c1cccc(OCCCC(=O)NCC2CCCN2C)c1", "note": "(stereo not drawn)", "Percent Effect": -10.21}
{"compound": "O=C(c1cc(=O)[nH][nH]1)N1CCCC2(CCC(=O)N(C3CCCC3)C2)C1", "note": "(stereo not drawn)", "Percent Effect": -4.852}
{"compound": "CCn1c(CN2CCCC(O)(c3ccc(F)cc3)CC2)cnc1SC.O=C(O)CC(O)(CC(=O)O)C(=O)O", "note": "(stereo not drawn)", "Percent Effect": 110.7}
{"compound": "O=C(CCN1CCCC1c1cccs1)N1CCc2sccc2C1", "note": "(stereo not drawn)", "Percent Effect": 2.808}
{"compound": "O=C1NC2(Nc3ncccc31)C(=O)Nc1c2ccc(Cl)c1F", "note": "(stereo not drawn)", "Percent Effect": -11.72}
{"compound": "CN(Cc1ccco1)C[C@H]1OC[C@@H]2CCN(Cc3ccccn3)C[C@@H]21.O=C(O)C(F)(F)F.O=C(O)C(F)(F)F.O=C(O)C(F)(F)F", "Percent Effect": 0.7755}
